In PubChem BioAssay AID1159580 (chemical genetic matrix, 2015):
Hit rate of the full screen: of about 5,500 compounds, about 2,000 (36%) were called active. Another 18% or so got no clear call; they are omitted. No stated cut-off is given here; in the data, active means normalized growth mostly below about 0.91 (no sharp cut-off); inconclusive means no clear call, values can overlap the other calls; inactive means mostly above about 0.92. Some of the results follow.

Assay: chemical genetic growth profiling, strain panel (AID 1159580);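 further: tested at 20 µM; growth read once vehicle control cultures reached saturation at 30 °C; 1 = growth at the plate median or of vehicle wells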
Settings: S. cerevisiae deletion strains, growth OD

Measured: normalized growth

CC(C)(C)C1=CC(=O)C=C(C(C)(C)C)C1=O
inactive: locus YAL013W, strain DEP1, stronger effect = lower value 1.03 | locus YBR229C, strain ROT2, stronger effect = lower value 1.04 | locus YDL101C, strain DUN1, stronger effect = lower value 0.997 | locus YDL134C, strain PPH21, stronger effect = lower value 1.01 | locus YDR150W, strain NUM1, stronger effect = lower value 0.979 | locus YEL061C, strain CIN8, stronger effect = lower value 1 | locus YGR078C, strain PAC10, stronger effect = lower value 1.01 | locus YHR030C, strain SLT2, stronger effect = lower value 0.996 | locus YHR087W, strain rtc3, stronger effect = lower value 1 | locus YJR043C, strain POL32, stronger effect = lower value 1.02 | locus YJR075W, strain HOC1, stronger effect = lower value 1.01 | locus YLR039C, strain RIC1, stronger effect = lower value 1.03 | locus YLR058C, strain SHM2 (second series), stronger effect = lower value 1.02 | locus YLR085C, strain ARP6, stronger effect = lower value 1.05 | locus YLR262C, strain YPT6, stronger effect = lower value 1 | locus YML094W, strain GIM5, stronger effect = lower value 1.01 | locus YMR219W, strain ESC1, stronger effect = lower value 1.01 | locus YMR263W, strain SAP30, stronger effect = lower value 1.02 | locus YMR307W, strain GAS1, stronger effect = lower value 1.02 | locus YNL153C, strain GIM3, stronger effect = lower value 1.03 | locus YNL298W, strain CLA4 (second series), stronger effect = lower value 1.03 | locus YNL322C, strain KRE1, stronger effect = lower value 1 | locus YNR030W, strain Alg12, stronger effect = lower value 1.03 | locus YOL006C, strain TOP1, stronger effect = lower value 1.05 | locus YPL055C, strain LGE1, stronger effect = lower value 1.02 | locus YPL241C, strain CIN2, stronger effect = lower value 0.999 | locus YPR135W, strain CTF4, stronger effect = lower value 1.07
